About 1,100 (1.7%) of roughly 63,000 compounds were called active. The sample as a whole holds a higher share of actives than the screen did. Potency and affinity values are given separately. A number with no mark means an inactive call.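 Rule for the calls: active = compounds whose percent cytotoxicity in the single-dose primary screen, scaled between solvent and toxic-drug controls, exceeds 50; inactive = the rest.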
Assay: viability loss of HPDE-C7K cells – cell-based, fluorescence, HTS, primary screen (AID 431);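 note: 0% = DMSO solvent wells and 100% = doxorubicin-treated wells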
Details: HPDE-C7K KRASV12 cells, Alamar Blue viability, 48 h; at 10 µM; stronger effect = higher value

Going from `Cc1cc2nc(C(F)(F)F)[nH]c(=O)n2n1` to `COc1ccc(-c2cc(C(=O)NCC(C)C)no2)cc1`, the cytotoxicity falls from 2.8% to -0.6%.

Compared with `COC(=O)C1CCN(Cc2cc(=O)oc3cc(OC)ccc23)CC1`, `CCOC(=O)c1ccc(N=c2sc(C(=O)OC)cc(=O)n2C2CC2)cc1` is higher in cytotoxicity: -31.4% for the first, 14.1% for the second.

First: COC(=O)c1cc(=O)n(Cc2ccco2)c(=Nc2ccc(F)c(Cl)c2)s1
Second: COc1ccc(N=C2SC(CC(=O)Nc3ccc(OC)cc3OC)C(=O)N2C)cc1 (stereo not given)
The cytotoxicity of the first is higher: 26.9% for the first, -10.8% for the second.

Going from `COc1ccc(-c2cc(C(=O)N3CCN(C(c4ccccc4)c4ccccc4)CC3)no2)cc1` to `COc1ccc(N=c2oc3cc(O)ccc3cc2C(=O)NCC2CCCO2)cc1` (stereo not given), the cytotoxicity falls from 2.7% to -0.1%.

Compared with `COc1ccccc1N=c1oc2cc(O)ccc2cc1C(=O)NCC1CCCO1` (stereo not given), `COC(=O)c1ccc(C2/C(=C(\O)c3ccc(OC)c(C)c3)C(=O)C(=O)N2c2cc(C)on2)cc1` (stereo not given) is higher in cytotoxicity: 7% for the first, 13.9% for the second.

Going from `CC1(C)NC(=O)N(CC(O)COc2ccccc2C(=O)N2CCCCC2)C1=O` (stereo not given) to `CCOC(=O)N1CCN(C(=O)COc2ccc(S(=O)(=O)NC3CCCCC3)cc2C)CC1`, the cytotoxicity rises from -30.9% to -6.6%.

Compared with `CCCCC(=O)Nc1cccc2c1C(=O)N(c1ccccc1)C2=O`, `Cc1c(C#N)c2ccccc2n1CC(=O)NCCc1c[nH]c2ccccc12` is lower in cytotoxicity: -0.9% for the first, -3.8% for the second.

First: CCCCN(CC)S(=O)(=O)c1ccc(C(=O)Nc2nnc(COC)o2)cc1
Second: CCCCN(CC)S(=O)(=O)c1ccc(C(=O)Nc2nnc(CSC)o2)cc1
The cytotoxicity of the first is lower: 3.4% for the first, 8.9% for the second.

Compared with `CCCCN(C)S(=O)(=O)c1ccc(C(=O)Nc2nnc(CSC)o2)cc1`, `CCc1nnc(NC(=O)c2ccc(S(=O)(=O)N(CCOC)CCOC)cc2)o1` is higher in cytotoxicity: -2% for the first, -0.3% for the second.

Going from `CCc1nnc(NC(=O)c2ccc(S(=O)(=O)N(CC)Cc3ccccc3)cc2)o1` to `CCc1nnc(NC(=O)c2ccc(S(=O)(=O)N(CC(C)C)CC(C)C)cc2)o1`, the cytotoxicity rises from 33% to 47.6%.

With `CCOC(=O)c1ccc(N=c2sc(C(=O)OC)cc(=O)n2Cc2ccco2)cc1` the cytotoxicity was 119% (active).
In the case of `COc1ccc(N=c2oc3cc(O)ccc3cc2C(=O)NCC2CCCO2)c(OC)c1` (stereo not given), the cytotoxicity is reported as 53.8% (active).
With `CCCCN(CCCC)S(=O)(=O)c1ccc(C(=O)Nc2nnc(CSC)o2)cc1` the cytotoxicity was 70.1% (active).
In the case of `CSCc1nnc(NC(=O)c2ccc(S(=O)(=O)N(CC(C)C)CC(C)C)cc2)o1`, the cytotoxicity is reported as 57.2% (active).
For `CCCCN(CCCC)S(=O)(=O)c1ccc(C(=O)Nc2nnc(COC)o2)cc1`, the cytotoxicity was 66.7% (active).
